DRD3 agonist – qHTS of D3 Dopamine Receptor Agonist: qHTS; D(3) dopamine receptor (Homo sapiens), P35462; max activation, %; AID 652048, 2013; 0.58% of 410,000 active; D3R DiscoveRx beta-arrestin cells, luminescence, 90 min; in the data active means max activation above about 30%; further: 0% is about no effect
Target sequence (P35462 whole entry, looked up): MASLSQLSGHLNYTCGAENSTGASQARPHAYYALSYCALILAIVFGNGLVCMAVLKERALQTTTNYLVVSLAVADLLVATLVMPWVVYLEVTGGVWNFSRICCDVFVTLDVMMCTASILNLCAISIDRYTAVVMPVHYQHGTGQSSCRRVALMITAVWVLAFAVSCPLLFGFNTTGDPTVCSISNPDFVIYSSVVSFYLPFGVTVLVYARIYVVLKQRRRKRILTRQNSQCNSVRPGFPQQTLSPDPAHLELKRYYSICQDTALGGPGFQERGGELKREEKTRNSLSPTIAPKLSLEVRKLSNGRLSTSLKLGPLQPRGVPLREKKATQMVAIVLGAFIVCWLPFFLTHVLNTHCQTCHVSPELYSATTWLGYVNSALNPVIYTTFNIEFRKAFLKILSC
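Agonist-mode cell screen: cells plated at 1500/well and incubated overnight at 37 °C, then exposed to library compounds for 90 min at 37 °C. Detection reagent was added for 30–60 min at room temperature, and luminescence was read.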
D3 antag – qHTS of D3 Dopamine Receptor Antagonist: qHTS; max response, negative = inhibition, %; AID 652054, 2013; D(3) dopamine receptor (Homo sapiens), P35462; 2.5% of 360,000 active; D3R cells, DiscoveRx beta-arrestin luminescence, antagonist mode; active compounds read low; in the data active means max response below about -50%; inconclusive means no clear call, values can overlap the other calls; further: on the % scale 0 is the no-effect control and ±100 the full control effect
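Cells plated overnight at 1500 cells/well, then exposed to library compounds with dopamine controls for 90 minutes at 37 degrees C. DiscoveRx reagent added for 30–60 minutes at room temperature; luminescence read, quantitative HTS format.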
IL-1B inflam inh – qHTS for Inhibitors of Inflammasome Signaling: IL-1-beta AlphaLISA Primary Screen; THP-1 LPS/ATP IL-1B secretion, AlphaLISA, 16 h; active compounds read low; activity change, % at 57.5 µM; 4.7% of 360,000 active; in the data active means activity change below about -50%; inconclusive means mostly about -30% to -49%; further: on the % scale 0 is the no-effect control and ±100 the full control effect
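THP-1 cells pretreated 1 hr with compounds (up to 57.5 uM final), then stimulated with LPS (250 ng/mL final) plus ATP (1.25 mM final); secreted IL-1B measured by AlphaLISA after 16 hr, decreased signal indicating inhibition.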
ClpP mod – qHTS Assay for Activators of ClpP; ATP-dependent Clp protease proteolytic subunit (Bacillus subtilis (strain 168)), P80244; purified B. subtilis ClpP, FRET peptide cleavage, 20 min; Potency, µM (series often up to 57.5 µM), without a hit: at the top dose activity change, negative = active; 1.9% of 340,000 active; AID 651965, 2013; active means well fitted falling curve with a large enough effect; inconclusive means small, poorly fitted or top-dose-only effect; inactive means no such curve, though single readings can be large or run the other way; further: potency means the concentration at half of the fitted maximal effect; the source files actives as falling curves though it sought activators and does not explain the sign; nearly all actives have a fitted effect of over 65% in size
Target sequence (P80244 whole entry, looked up): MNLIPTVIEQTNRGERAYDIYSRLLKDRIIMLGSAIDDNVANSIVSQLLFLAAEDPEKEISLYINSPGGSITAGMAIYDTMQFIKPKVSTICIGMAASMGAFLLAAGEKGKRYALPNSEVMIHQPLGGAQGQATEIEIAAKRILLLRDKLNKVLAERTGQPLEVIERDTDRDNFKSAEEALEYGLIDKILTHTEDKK
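Purified B. subtilis ClpP, 10 microg/mL final in Tris/HCl pH8 with KCl, BSA, glycerol and Tween-20, cleaved an Abz/nitrotyrosine-quenched decapeptide. Fluorescence (ex 320, em 430) was read at 0 and 20 min at room temperature. Delta was normalized to 5.8 microM ADEP and DMSO/no-enzyme controls.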
TDP1 cell noCPT – qHTS for Inhibitors of human tyrosyl-DNA phosphodiesterase 1 (TDP1): qHTS in cells in absence of CPT | AID 686978, 2013 | Potency, µM (top dose mostly 46.2 µM), for inactives: at the top dose activity change, negative = growth inhibition, hits mostly inhibitors | DT40 Tdp1-/- hTDP1 cells, no CPT, ATP luminescence, 48 h | 15% of 420,000 active; further: potency means the concentration at half of the fitted maximal effect; on the % scale 0 is the no-effect control and ±100 the full control effect; nearly all actives have a fitted effect of over 55% in size
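Chicken DT40 Tdp1-/- cells stably complemented with human TDP1 were seeded at 400 cells/well with DMSO in place of 20 nM camptothecin. After compound pinning, cells grew at least 48 hr at 37 °C; viability read by CellTiter-Glo luminescence.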
TDP1 cell CPT – qHTS for Inhibitors of human tyrosyl-DNA phosphodiesterase 1 (TDP1): qHTS in cells in presence of CPT; AID 686979, 2013; Potency, µM (top dose mostly 46.2 µM), for inactives: top-dose activity change, negative = growth inhibition, usual class: inhibitors; 12% of 420,000 active; chicken DT40 Tdp1-/-;hTDP1 cells + 20 nM CPT, ATP luminescence, 48 h; further: potency means the concentration at half of the fitted maximal effect; on the % scale 0 is the no-effect control and ±100 the full control effect; nearly all actives have a fitted effect of over 55% in size
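Chicken DT40 Tdp1-/- cells complemented with human TDP1, 400 cells/well, exposed to compounds plus 20 nM camptothecin for at least 48 h at 37 C; viability read as ATP content by CellTiter-Glo luminescence.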
* hit, by the source's call; ? = inconclusive; . = no result shown; [ ] = dose if it differs, or a comment. Rows were chosen to be rich in hits. Some 21% of all compounds tested hit in one or more screens of this group. Unless noted, the call rests on the fitted dose curve; in most records, active means well fitted inhibition curve with a large enough effect; inconclusive means small, poorly fitted or top-dose-only effect; inactive means flat fitted curve, though single readings scatter.

SMILES | DRD3 agonist | D3 antag | IL-1B inflam inh | ClpP mod | TDP1 cell noCPT | TDP1 cell CPT
COc1cccc(-c2cnc(C(O)c3ccc(C)c(F)c3)[nH]2)c1 (configuration not stated) | -1 | 28 | 3 | 1% | -29% | -16%
CCCCOc1ccc(-c2cc(C(F)(F)F)c(C#N)c(SCC(=O)O)n2)cc1 | 0 | -14 | 9 | . | ? | ?
Cn1c(=O)c2c(nc(SCC(=O)Nc3ccccc3F)n2Cc2ccccc2F)n(C)c1=O | 0 | . | . | -2% | 2.9µM* | -27%
Cc1ccc(S(=O)(=O)N2CCC[C@H]2C(=O)OCc2cc(=O)oc3cc(C)ccc23)cc1 | 16 | 21 | 9 | . | ? | ?
Cc1ccc(Cn2cc(CCC(=O)NC3CCC(C)CC3)c3ccccc32)cc1 (configuration not stated) | 9 | . | . | -11% | 13µM* | ?
O=[N+]([O-])c1cccc(OCCCN2CCC(Cc3ccccc3)CC2)c1 | -21 | -101* | -73* | . | ? | ?
CSc1ncc(CN2CCc3c([nH]c4ccccc34)C2c2cccc(C)n2)cn1 (configuration not stated) | -14 | -27 | 35 | 0% | 26µM* | ?
Cc1cccc([C@@H]2[C@@H]3C(=O)N(Cc4ccccc4)C(=O)[C@@H]3[C@]3(Cc4ccc(Cl)cc4)C(=O)N(c4cccc(Br)c4)C(=O)N23)c1 | 1 | -10 | -2 | 2% | -12% | ?
Cc1ccc(S(=O)(=O)Cc2ccc(C(=O)N3CCN(c4cc(C)ccc4C)CC3)o2)cc1 | 12 | -29 | 18 | 1% | 12µM* | 15µM*
Cc1cc(NCCO)nc(-n2nc(C)cc2C)n1 | 6 | -25 | 0 | -3% | -5% | 13%
O=C(CSc1nc2c(c(=O)[nH]1)CCC2)Nc1ccccc1F | 5 | . | . | -1% | -11% | -12%
COC(=O)C1CC(c2ccccc2)N(c2ccccc2)O1 (configuration not stated) | 5 | -1 | 10 | -1% | 7% | 4%
Cc1cc(NC(=O)Nc2ccc(F)cc2)no1 | 3 | 10 | -8 | -1% | -14% | -3%
CCOC(=O)C1=C(c2ccccc2)NC(N)=NC1c1ccc(OCc2ccc(Cl)cc2)c(OC)c1 (configuration not stated) | 4 | 1 | ? | -1% | ? | 23µM*
c1cc(-c2nnc(-c3ccncc3)o2)ccn1 | -3 | -7 | -4 | -4% | -20% | 7%
COc1ccc(N2C(=O)CC(NNC(=O)c3ccc(Br)s3)C2=O)cc1 (configuration not stated) | -4 | -4 | -64* | . | 12% | 14%
CCOC(=O)N1CCc2c(sc3c2c(=O)n(CCc2ccccc2)c(=O)n3Cc2c(F)cccc2Cl)C1 | 7 | . | . | -1% | 26µM* | ?
CCn1c(=O)cc(SCC(=O)NCCCN2CCN(c3ccccc3F)CC2)c2ccccc21 | -33 | -82* | -12 | -7% | ? | ?
CCOc1ccc(N(CC(=O)N/N=C/c2ccccn2)S(=O)(=O)c2ccc(Cl)cc2)cc1 | -1 | 3 | 33 | -1% | 21µM* | ?
Cc1ccc(NC(=O)c2ccc(S(=O)(=O)NCc3ccco3)cc2)cc1 | -4 | -21 | -10 | . | -12% | -27%
CCOC(=O)C1(C)NC(c2cccs2)C2C(=O)N(c3ccc(OC)cc3)C(=O)C21 (configuration not stated) | 5 | 9 | 15 | . | 18µM* | 10µM*
CN(C/C=C/c1ccccc1)Cc1cccc2ccccc12 | -89 | -100* | -12 | -1% | ? | ?
O=C(OCc1nnc(-c2ccc(Cl)cc2)o1)c1ccncc1 | -5 | 16 | -4 | -3% | 3% | 0%
CCOc1ccc(C(=O)Nc2c(C)nc(Nc3ccccc3)nc2Nc2ccccc2)cc1OCC | 1 | . | . | -18% | ? | ?
Cc1ccc(CNc2nc(C)c(-c3ccn(CCN4CCOCC4)n3)s2)o1 | . | . | . | . | 1% | 25%[9.04 µM]
SMILES | DRD3 agonist | D3 antag | IL-1B inflam inh | ClpP mod | TDP1 cell noCPT | TDP1 cell CPT
CN(c1ccccc1)S(=O)(=O)c1cccc(NC(=O)c2cc3ccccc3oc2=O)c1 | 9 | -3 | 21 | . | ? | ?
Nc1c(C(=O)NC2CCCC2)c2nc3ccccc3nc2n1/N=C/c1cccnc1 | 3 | 15 | -16 | . | 18µM* | 16µM*
O=S(=O)(c1ccc2[nH]ccc2c1)N1CCCCCC1 | -3 | -19 | -13 | -5% | -23% | -15%
COc1ccc(C(=O)N[C@H](C(=O)OCn2nnc3ccccc3c2=O)C(C)C)cc1 | -5 | 11 | 23 | 2% | ? | ?
CCOc1ccc(Nc2nc(C)c(NC(=O)c3cccc(OC)c3)c(Nc3ccc(OCC)cc3)n2)cc1 | -8 | . | . | -4% | 2.3µM* | 1.5µM*
Fc1ccc(-c2nc3ccccn3c2NCc2ccc3c(c2)OCO3)cc1 | -2 | 3 | -14 | . | ? | ?
Cc1ccc(C(=O)Nc2ccc3c(c2)OCO3)o1 | 7 | 22 | 22 | 1% | 16µM* | 15µM*
Cn1c(C(=O)NCCCN2CCc3ccccc3C2)cc2c(=O)n(C)c3ccccc3c21 | -16 | -70* | -53* | 4% | ? | ?
O=C(NNS(=O)(=O)c1ccccc1Cl)c1nn(-c2ccc(F)cc2)ccc1=O | 1 | 0 | 5 | -2% | -10% | 11%
COc1ccc(S(=O)(=O)Oc2ccc3c(c2)O/C(=C\c2cccnc2)C3=O)cc1 | 20 | 11 | 0 | -2% | 15µM* | ?
Cc1ncc2c(c1CNC(=O)/C=C/c1cccs1)CCN(C(=O)c1noc3c1CCCC3)C2 | . | . | . | . | -4% | 15%[9.04 µM]
O=C(NCCc1ccccc1)c1ccc2c(c1)S(=O)(=O)N=C1CCCCCN12 | 3 | -5 | -4 | 0% | -16% | -5%
COc1ccccc1C(=O)NC(=O)Nc1nc(-c2ccccc2)cc(C(F)(F)F)n1 | -9 | 10 | -24 | 0% | ? | 15µM*
CCCCCCCCNC(C)C(O)c1ccc(SC(C)C)cc1 (configuration not stated) | -82 | ? | -86* | -1% | 16µM* | 18µM*
COc1ccc(OC)c(CCNC(=O)CCc2cn(Cc3cc(C)ccc3C)c3ccccc23)c1 | -17 | . | . | ? | ? | ?
CCc1nnc(NC(=O)CS(=O)(=O)Cc2ccccc2)s1 | -4 | 2 | 16 | . | -3% | -25%
CC(/C=C1\SC(=S)N(NC(=O)c2cccc(O)c2)C1=O)=C\c1ccccc1 | 1 | -14 | -101* | -7% | -19% | 7%
O=C(CSc1oc(-c2ccccc2)nc1S(=O)(=O)c1ccc(Cl)cc1)c1ccccc1 | -15 | . | . | -4% | 18µM* | 15µM*
